Data published in PubChem BioAssay AID1345085 (National Center for Advancing Translational Sciences (NCATS), 2018).
Results filed as inconclusive are left out. A number with no mark means an inactive call. Activity calls are given as the source filed them. Calls come from the whole dose curve; as a rule, active = well fitted cell-killing curve with a large enough effect; inconclusive = small, poorly fitted or top-dose-only effect, or effect the other way; inactive = no such curve, though single readings can be large or run the other way.

System: Jar
Experiment: Confirmatory qHTS for gynecologic anti-cancer compounds from libraries of approved drugs and bioactive compounds; note: nearly all actives have a fitted effect of over 55% in size
Conditions: gynecologic cancer cell panel viability, ATPlite luminescence, 48 h; series mostly up to 57.6 µM; activity change, negative = viability loss: at the top concentration
Method in brief: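 Cells (1,000/well) were plated, left 16 h at 37 C/5% CO2, then given compound at 11 concentrations (1:3) from 57.5 uM to 0.977 nM for 48 h. ATPlite luminescence after 15 min at room temperature gave IC50 values.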
% is set by controls: 0 for no effect and ±100 for the full control effect; potency is the fitted concentration of half-maximal effect.

SMILES	Potency	activity change, negative = viability loss
O=C(CCCCCCNC(=O)c1cnc(N(c2ccccc2)c2ccccc2)nc1)NO	8.63 µM (active)	
CN(C)C(CCOc1cccc2ccccc12)c1ccccc1 (stereo not given)		2.73%
CC(C)(C)C(=O)OCOP(=O)(COCCn1cnc2c(N)ncnc21)OCOC(=O)C(C)(C)C	9.68 µM (active)	
COCCOc1ccc2c(c1)ncn2-c1ccc2cccc(N3CCC(N)CC3)c2n1		12.2%
NC(=O)Nc1cc(-c2cccc(F)c2)sc1C(=O)NC1CCCNC1 (stereo not given)	1.22 µM (active)	
